Compounds with a hit are over-represented: about 3.8% of the library has one in this group of screens.
HT1080 IDH1KD tx: qHTS for induction of synthetic lethality in tumor cells producing 2HG: qHTS for the HT-1080-IDH1KD cell line. HT-1080 IDH1 knockdown viability, ATP luminescence, 48 h. Potency, µM (series often up to 46.1 µM), inactives show at the highest dose activity, negative = toxicity, actives largely listed as cytotoxic. 360,000 tested, 2% active;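 also: 0% = DMSO wells and -100% = cell-free medium wells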
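Assay cells: HT-1080 with IDH1 knockdown, 750 per well, RPMI/5% FBS. Exposure: 48 h at 37 °C following 2 h pre-incubation. Read: CellTiter-Glo luminescence; fitted concentration-response, curve class assigned.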
HepG2 viability: qHTS for Inhibitors of TGF-b: Cytotox Counterscreen | Potency, µM (highest dose often 46.1 µM), for the others: top-dose activity change, negative = cytotoxicity, actives largely listed as cytotoxic | 410,000 tested, 0.76% active | HepG2 CAGA-GFP viability, ATP luminescence, 18 h
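CellTiter-Glo luminescence gave cytotoxicity after 18 hours at 37 degrees C. The cells were HepG2 CAGA-GFP in 1% FBS DMEM, stimulated with 500 pg/mL TGF-beta after compound addition. %Activity was normalised to no-cell wells (complete cell-killing) and DMSO (no toxicity), and curves were fitted and classified.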
S2 tox: Viability Counterscreen for Primary qHTS for Inhibitors of ATXN expression; S2 cells (HEK-293 line with an ATXN2-luciferase reporter) viability, CellTiter-Fluor protease fluorescence, 24 h; Potency, µM (titrated, usually from 56.7 µM), actives largely listed as cytotoxic; AID 651635, 2014; 400,000 tested, 0.49% active; also: nearly all actives have a fitted effect of over 40% in size
ATXN2 expr inh: Primary qHTS for Inhibitors of ATXN expression; 360,000 tested, 0.72% active; Potency, µM (titrated, usually from 57 µM), without a hit: at the top dose activity change, negative = inhibition, usual class: inhibitors; AID 1745845, 2022; HEK-293 ATXN2-luciferase reporter, luminescence, 24 h; also: % is scaled to controls: 0 for no effect and ±100 for the full control effect; nearly all actives have a fitted effect of over 55% in size
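ATXN2-luciferase reporter cells (luciferase flanked by upstream and downstream ATXN2 gene portions) were treated 24 h at 37 °C with compounds at up to 57 uM. SteadyGlo luminescence gave expression; GF-AFC fluorescence gave viability.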
HT1080NT lethal: qHTS for induction of synthetic lethality in tumor cells producing 2HG: qHTS for the HT-1080-NT fibrosarcoma cell line | HT-1080-NT fibrosarcoma viability, CellTiter-Glo ATP luminescence, 48 h | Potency, µM (titrated, usually from 46.1 µM), for the others: top-dose activity, negative = less viability, most hits filed as cytotoxic | 360,000 tested, 1.6% active;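 also: NT is the 2HG producing partner of a matched IDH1 knockdown line; 0% = DMSO-treated cells and -100% = media-only wells without cells; nearly all actives have a fitted effect of over 55% in size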
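Read-out is CellTiter-Glo luminescence after 10 minutes at room temperature, following 48 hours' compound treatment of HT-1080-NT cells (750 cells/well, RPMI, 5% FBS, 37 degrees C).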
TGFb SMAD3 inh: qHTS for Inhibitors of TGF-b. Potency, µM (highest dose often 46.1 µM), for inactives: top-dose activity, negative = inhibition, hits mostly inhibitors. HepG2 CAGA-GFP TGF-b/SMAD3 reporter, GFP fluorescence, 18 h; TGF-beta stimulated, 500 pg/mL final. 410,000 tested, 1.2% active; also: % is scaled to controls: 0 for no effect and ±100 for the full control effect; nearly all actives have a fitted effect of over 65% in size
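First, reporter cells (HEPG2 CAGA-GFP) rested 2 h at 37 degrees C. Next, compounds were pinned in and TGF-beta added to 500 pg/mL final. After 18 h, GFP was imaged per cell and summed per well.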
* marks the source's active call; other numbers are inactive results; i = inactive; u = inconclusive; x = no result given; ! = a repeat was not active; [ ] = dose if it differs, or a comment. Calls follow the shape of the dose curve; as a rule, active = well fitted curve in the direction sought with a large enough effect; inconclusive = small, poorly fitted or top-dose-only effect, or another doubt; inactive = no such curve, though single readings can be large; an effect the other way counts as inactive or inconclusive. Potency is read from the fitted curve at half-maximal effect.

SMILES	HT1080 IDH1KD tx	HepG2 viability	S2 tox	ATXN2 expr inh	HT1080NT lethal	TGFb SMAD3 inh
O=C(CN1CCOCC1)NN=Cc1ccc([N+](=O)[O-])o1	u	-46%	i	-32%	-21%	u
COc1cc(OC)cc(-c2cc3nc(C)c(CCC(=O)NCc4ccc(Cl)cc4)c(C)n3n2)c1	x	-36%	u	u	x	u
COc1ccc(NC(=O)C(=O)NCCC2CCCCN2S(=O)(=O)c2cccs2)cc1 (stereo unspecified)	5.8µM*	5%	u	u	u	2%
O=C(NCc1cccnc1)c1cnn(-c2nccc(-c3cccs3)n2)c1C1CC1	x	x	i	x	x	x
COc1ccccc1-c1noc(CCCC(=O)Nc2cccc(C(F)(F)F)c2)n1	x	-15%	u	u	x	13µM*
Cc1cc(NC(=O)CSc2nc(-c3ccco3)cc(C(F)(F)F)n2)no1	0.52µM*	14%	u	-22%	0.58µM*	32%
Cc1cc(C)cc(OCC(=O)NCC2(N(C)C)CCCCC2)c1	x	12%	i	-9%	x	2%
COc1ccc(COc2cc(-c3cccc(OC)c3)nc3ccc(NC(=O)c4ccccc4)cc23)cc1	23µM*	-1%	u	-11%	u	-3%
COC(=O)c1cc(NC(=O)Cn2ncc3c([nH]c4ccccc43)c2=O)cc(C(=O)OC)c1	x	-21%	i	5%	x	-2%
COc1ccc(OC)c(CN2CCC3(CCC(CNC(=O)c4ccco4)O3)CC2)c1 (stereo unspecified)	x	x	i	x	x	x
Nc1ncnc2c1ncn2Cc1c(F)cccc1Cl	x	x	i	9%	x	x
O=C(O)c1cccc(Cn2c(Cl)c(/C=N/Nc3ccccc3)sc2=O)c1	5.8µM*	-19%	i	-31%[11.3 µM]	u	-12%
S=c1nc[nH]c2c1ncn2C1CCCO1 (stereo unspecified)	8.2µM*	-29%	u	-37%	4.6µM*	-19%
O=C(N/N=C/c1sc(N2CCOCC2)nc1-c1ccccc1)c1cccc(S(=O)(=O)N2CCOCC2)c1	u	-3%	i	x	3.7µM*	-5%
COc1cc2c3c(c1)C(C)=CC(C)(C)N3C(=O)C2=O	3.3µM*	3%	i	x	10µM*	u
Cc1nc2ncccn2c1-c1csc(Nc2ccc(O)cc2)n1	u	-14%	i	11%	-6%	-10%
CNC(=O)c1nn(C)c2c1C(C)(C)Cc1cnc(Nc3ccc(N4CCN(C)CC4)cc3)nc1-2	x	x	x	1.7µM*	x	x
CCN1C(=O)[C@@H]2[C@@H]3CN(S(=O)(=O)c4ccc(C)cc4)[C@@H](c4ccccc4)[C@@H]3C(=O)C[C@@H]2C1=O	19%	-20%	i	9%	16%	-8%
Cc1ccc(CSc2nc3ccc(NC(=O)COc4ccccc4F)cc3s2)cc1	x	-8%	i	6%	x	-30%
Cc1ccc2[nH]c(O)c(N=Nc3nc4ccccc4s3)c2c1	-1%	-12%	13µM*	u	u	-16%
COc1ccc(S(=O)(=O)Nc2ccc3oc4c(c3c2)CCCC4)cc1	x	-102%	u	u	x	13µM*
Cc1cccc2c(C(O)c3c[nH]c4c(C)cccc34)c[nH]c12	x	2%	x	x	x	-19%
Clc1ccc2c(c1)C(N1CCNCC1)Cc1ccccc1S2 (stereo unspecified)	18µM*	14µM*	32µM*	u	u	u
Fc1ccc(Nc2nc(SCc3cccc(Cl)c3)nc3ccccc23)cc1	x	-108%	x	x	x	u
CN(C)CCCN(C(=O)c1ccc2c(c1)CCCC2)c1nc2cc3c(cc2s1)OCO3	u	-45%	i	u	18µM*	u
SMILES	HT1080 IDH1KD tx	HepG2 viability	S2 tox	ATXN2 expr inh	HT1080NT lethal	TGFb SMAD3 inh
COc1ccc(-c2nc(SCC(=O)Nc3ccc4c(c3)OCCO4)c(-c3ccc(C)cc3)[nH]2)cc1OC	x	-11%	u	-23%	x	-25%
O=C(COc1ccccc1Cl)NC(=S)N1CCc2ccccc21	u	-13%	u	u	11µM*	-21%
COc1ccc(NC(=O)CSc2oc(-c3ccc(F)cc3)nc2S(=O)(=O)c2ccc(C)cc2)c(OC)c1	x	-6%	i	16%	x	-30%
CCN(C(=O)C1CCN(c2ncnc3c2nc2n3CCCCC2)CC1)c1cccc(Cl)c1	x	-22%	x	x	x	11µM*
COc1ccc(-c2[nH]c(-c3ccc(OC)c(OC)c3)nc2SCC(=O)Nc2ccccc2)cc1	x	-18%	u	-25%	x	u
COc1ccc(CNC(=O)CCc2c(C)nn(-c3ccc(N4CCCCC4)nn3)c2C)c(OC)c1	x	-23%	x	x	x	-40%
CC1(C)COC(Cn2c3ccccc3c3ccccc32)O1 (stereo unspecified)	23µM*	18%	i	-25%	-14%	-13%
Cc1oc(-c2ccccc2NC(=O)c2ccsc2)nc1CN(C)CC1CC=CCC1 (stereo unspecified)	x	x	i	x	x	x
CN(C)CCNC(=O)c1cccc(-c2cnc3c(NC=O)cc(-c4ccc(F)cc4)cn23)c1	23µM*	11µM*	x	0%	u	u
COc1ccc(C2=Nn3c(nnc3-c3ccccc3F)SC2)cc1OC1CCOC1 (stereo unspecified)	x	1%	u	1%	x	-15%
CCOc1ccc(S(=O)(=O)NCC(c2ccco2)S(=O)(=O)c2ccc(C)cc2)cc1 (stereo unspecified)	x	2%	x	x	x	u
CC(=O)N1CCCC(C(=O)c2ccc(Oc3ccccc3)cc2)C1 (stereo unspecified)	16µM*	-15%	i	-10%	23µM*	-20%
Cc1ccc(Cn2c(SCc3ccc(C(=O)NCCc4ccccc4)cc3)nc3ccncc32)cc1	x	-25%	x	x	x	u
